Reference: the supplement of paper PMC10981050
Several values for one entry are separate records, joined by “and”; a condition that tells them apart may be missing. Equal entries are not always repeated.

Assays:
Assay in all cases: cell viability relative to vehicle control; higher = less cytotoxic
Details in all cases: 10 µM
[1] = tested on: K562
Summary of the method: (§1)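 Mutant clones made by CRISPR editing and their isogenic wild-type counterparts, from four leukaemia lines, were exposed to a single 10 µM dose of each library compound for 48 h. The supernatant was then removed and CellTiter-Glo luminescence was read. Viability was reported as percent of the on-plate vehicle control.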

[2] = tested on: MARIMO
Summary of the method: as §1

[3] = tested on: MOLM14
Summary of the method: as §1

[4] = tested on: OCI-AML2
Summary of the method: as §1

SMILES	cell viability ([1]; SRSF2 genotype: SRSF2 P95H/wt)	cell viability ([1]; SRSF2 genotype: SRSF2 wt/wt) [%]	cell viability ([2]; SRSF2 genotype: SRSF2 P95H/wt) [%]	cell viability ([2]; SRSF2 genotype: SRSF2 wt/wt) [%]	cell viability ([3]; SRSF2 genotype: SRSF2 P95H/wt) [%]	cell viability ([3]; SRSF2 genotype: SRSF2 wt/wt) [%]	cell viability ([4]; SRSF2 genotype: P95H/wt) [%]	cell viability ([4]; SRSF2 genotype: wt/wt) [%]
CC[C@H]1OC(=O)[C@@](C)(F)C(=O)[C@H](C)[C@@H](O[C@@H]2O[C@H](C)C[C@H](N(C)C)[C@H]2O)[C@](C)(OC)C[C@@H](C)C(=O)[C@H](C)[C@H]2N(CCCCn3cc(-c4cccc(N)c4)nn3)C(=O)O[C@]12C [Solithromycin]	91% and 93.4%	91.2	107	101	89.4	94.9	94.1	93.5
COc1ccc2[nH]cc(/C=C3\C(=O)Nc4ccc(NC(=O)CCN5CCCCC5)cc43)c2c1	7.59% and 11%	8.26	37.9	33.6	0.75	0.77	0.4	0.72
C[C@@]12C[C@@]3(O)O[C@@H](O1)[C@]1(COC(=O)c4ccccc4)[C@@H]3C[C@]12O[C@@H]1O[C@H](COC(=O)c2ccccc2)[C@@H](O)[C@H](O)[C@H]1O [Benzoylpaeoniflorin]	99.7% and 101%	93.4	96.2	96.7	104	97.8	93.9	102
Cc1cc(C)c(CN2CCc3c(Cl)cc(-c4c(C)noc4C)c(Cl)c3C2=O)c(=O)[nH]1	78.7% and 87.1%	87.5	74.8	65.4	77.6	79.8	77.4	86.5
O=C(Nc1ccc(-c2ccnc(Nc3ccc(N4CCOCC4)cc3)n2)cc1)C1CCCN1 (stereo not drawn)	89.5% and 97.2%	89.5	72.2	73.5	35.5	22.4	43.1	39.2
O=C(/C=C/c1cccc(S(=O)(=O)Nc2ccccc2)c1)NO [Belinostat (PXD101)]	1.83% and 15.8%	5.17	8.17	13.7	0.86	0.57	2.66	4.34
O=C(NNc1ccccc1)c1ccncc1	82.8% and 97.5%	77.1	91.1	101	93.5	89.5	92.7	97.9
Cc1cc2c3c([n+](C)c4ccc(F)cc4c3c1)-c1cc(F)ccc1N2C [RHPS 4 methosulfate]	48.6% and 58.2%	61.4	52.5	50.6	5.12	27.5	0.13	8.9
O=C(O)c1cc(=O)[nH]c(=O)[nH]1 [Orotic acid (6-Carboxyuracil)]	104% and 95.1%	96.6	91.1	101	95.3	95.2	95.2	96.5
Cc1cc(-n2c(=O)[nH]c(=O)n(C)c2=O)ccc1Oc1ccc(SC(F)(F)F)cc1 [Toltrazuril]	105% and 104%	103	107	109	99.7	101	105	104
C=C1C(=O)O[C@@H]2C[C@@]3(C)CCCC(=C)[C@@H]3C[C@H]12 [Isoalantolactone]	27.5% and 44.2%	40.2	23	25.4	12	16.1	1.8	6.98
